Out of some 5,500 compounds screened, about 2,000 (36%) were called active. About 18% were inconclusive and are not listed. No stated cut-off is given here; in the data, active means normalized growth mostly below about 0.91 (no sharp cut-off); inconclusive means no clear call, values can overlap the other calls; inactive means mostly above about 0.92. Some of the results follow.
Assay: chemical genetic growth profiling, strain panel (AID 1159580);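 further: tested at 20 µM; growth read once vehicle control cultures reached saturation at 30 °C; 1 = growth at the plate median or of vehicle wells; lower values mean less growth of the strain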
Settings: growth OD

Measured: normalized growth

CC1(C)C(=O)[C@@H]2C[C@@]3(O)C4=CC(=O)O[C@@H](c5ccoc5)[C@]4(C)CCC3[C@@](C)(C2=O)[C@H]1CC(=O)O (some centres not stated)
inactive: S. cerevisiae deletion strains, locus YJR066W, strain TOR1, hits give low values 0.941 | S. cerevisiae deletion strains, locus YKL009W, strain mrt4, hits give low values 0.998 | S. cerevisiae deletion strains, locus YKL068W, hits give low values 1 | S. cerevisiae deletion strains, locus YKL085W, strain MDH1 (second series), hits give low values 0.99 | S. cerevisiae deletion strains, locus YKL085W, strain MDH1, hits give low values 0.99 | S. cerevisiae deletion strains, locus YKL160W, strain elf1, hits give low values 1.01 | S. cerevisiae deletion strains, locus YKR001C, strain vps1, hits give low values 0.992 | S. cerevisiae deletion strains, locus YKR026C, strain gcn3, hits give low values 1.01 | S. cerevisiae deletion strains, locus YKR091W, strain srl3, hits give low values 1 | S. cerevisiae deletion strains, locus YLL001W, strain dnm1, hits give low values 1.01 | S. cerevisiae deletion strains, locus YLL026W, hits give low values 1.01 | S. cerevisiae deletion strains, locus YLL041C, strain sdh2, hits give low values 1.01 | S. cerevisiae deletion strains, locus YLR027C, strain aat2, hits give low values 1.01 | S. cerevisiae deletion strains, locus YLR039C, strain RIC1, hits give low values 1.1 | S. cerevisiae deletion strains, locus YLR058C, strain SHM2, hits give low values 1.01 | S. cerevisiae deletion strains, locus YLR102C, strain apc9, hits give low values 0.997 | S. cerevisiae deletion strains, locus YLR113W, strain HOG1, hits give low values 0.986 | S. cerevisiae deletion strains, locus YLR221C, strain rsa3, hits give low values 1.01 | S. cerevisiae deletion strains, locus YLR258W, strain gsy2, hits give low values 0.996 | S. cerevisiae deletion strains, locus YLR262C, strain YPT6 (second series), hits give low values 1.01 | S. cerevisiae deletion strains, locus YLR262C, strain YPT6, hits give low values 1.08 | S. cerevisiae deletion strains, locus YLR268W, strain sec22, hits give low values 1 | S. cerevisiae deletion strains, locus YLR320W, strain mms22, hits give low values 0.995 | S. cerevisiae deletion strains, locus YLR330W, strain CHS5, hits give low values 1 | S. cerevisiae deletion strains, locus YLR342W, strain FKS1, hits give low values 0.997 | S. cerevisiae deletion strains, locus YLR357W, strain rsc2, hits give low values 1 | S. cerevisiae deletion strains, locus YLR370C, strain arc18, hits give low values 1.01 | S. cerevisiae deletion strains, locus YLR371W, strain rom2, hits give low values 1.01 | S. cerevisiae deletion strains, locus YLR384C, strain iki3, hits give low values 0.992 | S. cerevisiae deletion strains, locus YLR418C, strain cdc73, hits give low values 1 | S. cerevisiae deletion strains, locus YML016C, strain PPZ1, hits give low values 1 | S. cerevisiae deletion strains, locus YML032C, strain rad52, hits give low values 0.983 | S. cerevisiae deletion strains, locus YML120C, strain ndi1, hits give low values 1.02 | S. cerevisiae deletion strains, locus YML124C, strain tub3, hits give low values 1 | S. cerevisiae deletion strains, locus YMR058W, strain fet3, hits give low values 1.02 | S. cerevisiae deletion strains, locus YMR078C, strain ctf18, hits give low values 0.985 | S. cerevisiae deletion strains, locus YMR125W, strain sto1, hits give low values 0.997 | S. cerevisiae deletion strains, locus YMR129W, hits give low values 1 | S. cerevisiae deletion strains, locus YMR205C, strain PFK2, hits give low values 0.999 | S. cerevisiae deletion strains, locus YMR223W, strain ubp8, hits give low values 0.99 | S. cerevisiae deletion strains, locus YMR231W, strain pep5, hits give low values 0.976 | S. cerevisiae deletion strains, locus YMR263W, strain SAP30, hits give low values 1.02 | S. cerevisiae deletion strains, locus YMR307W, strain GAS1, hits give low values 1.06 | S. cerevisiae deletion strains, locus YNL067W, strain RPL9B, hits give low values 1 | S. cerevisiae deletion strains, locus YNL071W, strain lat1, hits give low values 1.01 | S. cerevisiae deletion strains, locus YNL128W, strain TEP1, hits give low values 1.02 | S. cerevisiae deletion strains, locus YNL183C, strain NPR1, hits give low values 0.946 | S. cerevisiae deletion strains, locus YNL209W, strain ssb2, hits give low values 1.03 | S. cerevisiae deletion strains, locus YNL233W, strain BNI4, hits give low values 1.02 | S. cerevisiae deletion strains, locus YNL248C, strain rpa49, hits give low values 1.02 | S. cerevisiae deletion strains, locus YNL250W, strain rad50, hits give low values 1 | S. cerevisiae deletion strains, locus YNL271C, strain bni1, hits give low values 1 | S. cerevisiae deletion strains, locus YNL298W, strain CLA4, hits give low values 0.977 | S. cerevisiae deletion strains, locus YNL307C, strain MCK1, hits give low values 0.99 | S. cerevisiae deletion strains, locus YNL322C, strain KRE1 (second series), hits give low values 0.999 | S. cerevisiae deletion strains, locus YNR049C, strain mso1, hits give low values 0.999 | S. cerevisiae deletion strains, locus YNR052C, strain pop2, hits give low values 0.984 | S. cerevisiae deletion strains, locus YOL006C, strain TOP1, hits give low values 1.09 | S. cerevisiae deletion strains, locus YOL012C, strain htz1 0.886 | S. cerevisiae deletion strains, locus YOL147C, strain pex11, hits give low values 0.995 | S. cerevisiae deletion strains, locus YOR001W, strain rrp6, hits give low values 1.03 | S. cerevisiae deletion strains, locus YOR061W, strain CKA2, hits give low values 1.01 | S. cerevisiae deletion strains, locus YOR069W, strain VPS5, hits give low values 1.01 | S. cerevisiae deletion strains, locus YOR070C, strain gyp1, hits give low values 1.01 | S. cerevisiae deletion strains, locus YOR080W, strain dia2, hits give low values 1 | S. cerevisiae deletion strains, locus YOR083W, strain WHI5, hits give low values 1 | S. cerevisiae deletion strains, locus YOR106W, strain vam3, hits give low values 1.01 | S. cerevisiae deletion strains, locus YOR136W, strain idh2, hits give low values 0.989 | S. cerevisiae deletion strains, locus YOR144C, strain elg1, hits give low values 0.989 | S. cerevisiae deletion strains, locus YOR184W, strain ser1, hits give low values 1.01 | S. cerevisiae deletion strains, locus YOR231W, strain MKK1, hits give low values 0.998 | S. cerevisiae deletion strains, locus YOR265W, strain rbl2, hits give low values 1.02 | S. cerevisiae deletion strains, locus YOR270C, strain vph1, hits give low values 1.06 | S. cerevisiae deletion strains, locus YOR290C, strain snf2, hits give low values 1.01 | S. cerevisiae deletion strains, locus YOR316C, strain cot1, hits give low values 0.994 | S. cerevisiae deletion strains, locus YPL051W, strain arl3, hits give low values 1.05 | S. cerevisiae deletion strains, locus YPL078C, strain atp4, hits give low values 1.01 | S. cerevisiae deletion strains, locus YPL106C, strain sse1, hits give low values 1.04 | S. cerevisiae deletion strains, locus YPL240C, strain hsp82, hits give low values 1.01 | S. cerevisiae deletion strains, locus YPL241C, strain CIN2, hits give low values 1.01 | S. cerevisiae deletion strains, locus YPL256C, strain CLN2, hits give low values 0.984 | S. cerevisiae deletion strains, locus YPR119W, strain clb2, hits give low values 0.991 | S. cerevisiae deletion strains, locus YPR141C, strain kar3, hits give low values 1.01 | S. cerevisiae deletion strains, locus YPR163C, strain tif3, hits give low values 0.99 | S. cerevisiae deletion strains, locus YPR167C, strain met16, hits give low values 1 | S. cerevisiae deletion strains, strain wtn01, hits give low values 1.01 | S. cerevisiae strains, strain wild type, hits give low values 1.01

From PubChem BioAssay AID1159580 (chemical genetic matrix, 2015)
